Compounds with a hit are over-represented: about 3.8% of the library has one in this group of screens.
Mtb hypoxia inh: PubChem AID 1159583; M. tuberculosis hypoxia-regulated fluorescent reporter, fluorescence; fluorescence inhibition, % (test concentration not listed); hit rate 0.1% among 300,000; in the data active means fluorescence inhibition mostly above about 23%, no sharp cut-off; inactive means mostly below about 17%
Mtb FBA inh: Mtb FBA enzyme inhibitors, primary screen, biochemical, fluorescence, strain H37Rv; hit rate 2.3% among 360,000; purified M. tuberculosis FBA, fluorescence read-out; inhibition, % at 1 µM; Fructose-bisphosphate aldolase (Mycobacterium tuberculosis (strain ATCC 25618 / H37Rv)), …; in the data active means inhibition above about 27%;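 further: 0% = vehicle and 100% = reference inhibitor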
Yp Topo-I inh: Yersinia pestis topoisomerase I inhibitors, primary screen, biochemical, cleavage product accumulation, plate reader, single point | Y. pestis Topo-I cleavage product accumulation | activity, % at 10 µM | hit rate 0.064% among 360,000 | AID 504884, 2011; in the data active means activity above about 50%, passing the limit was not always enough
GDH-TPI inh: GDH-TPI coupling enzyme inhibitors, primary screen, artefact control for M. tuberculosis FBA inhibitor project, biochemical, absorbance, full deck. GDH-TPI coupled enzyme counterscreen, NADH absorbance. inhibition, % at 4.8 µM. hit rate 1.2% among 360,000; in the data active means inhibition above about 30%;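 further: 0% = DMSO wells and 100% = wells lacking the enzyme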
PrP UTR inh: inhibition of PrP 5' UTR reporter expression; inhibition, % (no concentration beside the values); AID 488862, 2010; hit rate 0.35% among 340,000; cell-based PrP 5' UTR mRNA reporter, plate reader; in the data active means inhibition above about 52%; further: 0 = median of the neutral control wells
PrPC TRFRET: inhibitors of human cell surface prion protein PrPC, primary screen, cell-based, TR-FRET. Major prion protein (Homo sapiens), P04156. hit rate 0.43% among 370,000. AID 720596, 2013. inhibition, % at 13.8 µM. TR-FRET read-out; in the data active means inhibition above about 24%; further: 0% = median of the test wells and 100% = reference compound wells
PrPC confirm: confirmation of inhibitors of cell surface human prion protein, confirmation, cell-based, TR-FRET; cell surface PrPC level; inhibition, % at 13.8 µM; shares compounds with PrPC TRFRET; hit rate 65% among 1,500; in the data active means inhibition above about 25%
LD9 tox: cytotoxicity in LD9 cells, cytotoxicity control for cell surface PrPc inhibitor project, cell-based, luminescence, high throughput; luminescence viability; hit rate 29% among 1,500; shares compounds with PrPC TRFRET; AID 743201, 2013; inhibition, % at 13.8 µM; in the data active means inhibition above about 9.5%
* = called active by the depositor; · = no result shown.

SMILES	Mtb hypoxia inh	Mtb FBA inh	Yp Topo-I inh	GDH-TPI inh	PrP UTR inh	PrPC TRFRET	PrPC confirm	LD9 tox
COc1ccc(C(=O)Nc2nnc(Cc3cccs3)s2)cc1OC	·	5	0	14	-14	65*	36*	-1
COC(=O)C1=CC(C(=O)OC)C2C3=C(C(=O)[C@@]2(C)NC(=O)c2ccccc2)C(c2ccccc2)n2c(=O)n(-c4ccccc4)c(=O)n2C3C1 (stereo partly specified)	-2	·	·	·	·	·	·	·
Cc1c(C(=O)NCc2cccnc2)sc2nc(-c3ccccc3)cn12	6	-3	13	5	-18	28*	12	-6
OC[C@@H]1CN(Cc2ccc(Cl)cc2)C[C@H](n2cnc3c(NC4CCCC4)ncnc32)O1	·	0	28	-1	·	28*	35*	-5
Cc1cc(Br)cn2c(Cc3ccccc3)c(-c3ccco3)nc12	·	2	·	·	·	35*	50*	-3
COc1ccc([N+](=O)[O-])cc1C=NNC(=O)CNC(=O)C(c1ccccc1)c1ccccc1	2	·	·	·	·	·	·	·
Cc1ccc2c(Cl)c(C(=O)NCc3cccnc3)sc2c1	-5	0	34	0	-7	29*	43*	-6
CC1(C)N=C2C(=NO)CCCC2=[N+]1[O-]	7	·	·	·	·	·	·	·
Cc1cc(C(=O)NN=C2CCCc3ccccc32)c(C)o1	4	·	·	·	·	·	·	·
C[C@H]1C[C@@H](C)C(=O)[C@@H]([C@H](O)CC2CC(=O)NC(=O)C2)C1	·	3	3	-6	53	89*	98*	32*
CN(C)CCOc1ncnc2c1oc1ccccc12	5	2	0	7	-7	4	·	·
Cc1ccc(C=NNC(=O)c2cccnc2)s1	0	·	·	·	·	·	·	·
CCCCN1CC(=O)N2C3c4cc(OC)ccc4OCC3C(C(=O)OCC)[C@]2(C)C1=O (stereo partly specified)	13	·	·	·	·	·	·	·
Cc1ccc(NS(=O)(=O)c2ccc3c(c2)NC(=O)CCS3)cc1C	-8	4	-1	12	-7	25*	18	27*
COC(=O)C1=C(c2cc3ccccc3o2)CC2CCC1N2C(=O)NCCNC(C)=O (stereo unspecified)	-1	·	·	·	·	·	·	·
CC(=O)N1c2ccc(S(=O)(=O)N3CCCC(C(=O)Nc4cc(C)cc(C)c4)C3)cc2CC1C (stereo unspecified)	0	5	23	6	-1	35*	58*	-5
CCOc1ccc(NC(=O)CCSc2ccc3ccccc3n2)cc1	9	1	-9	6	-25	62*	60*	3
Cc1nc2ccccc2c(=O)n1N=C/C=C/c1ccccc1	1	·	·	·	·	·	·	·
COCc1c(C(=O)N2CCc3ccccc32)oc2ccccc12	2	-8	8	3	-15	26*	3	-4
COCCNC(=O)C(=O)NN=C(C)CC(=O)Nc1cccc(C(F)(F)F)c1	11	·	·	·	·	·	·	·
Cc1ccnc(NC(=O)Cc2ccc(-c3ccccc3)cc2)c1	0	0	13	7	-38	35*	41*	8
O=c1oc2cc(O)ccc2c2ccccc12	7	8	-6	28	-5	28*	33*	0
COc1ccc(/C=N/NS(=O)(=O)c2ccccc2)cc1OC(=O)c1ccc(C)cc1	·	-3	15	10	-8	-4	·	·
O=C(O)c1cc(O)c2c(c1)[C@H]([C@H]1c3cc(C(=O)O)cc(O)c3C(=O)c3c(O[C@@H]4O[C@H](CO)[C@@H](O)[C@H](O)[C@H]4O)cccc31)c1cccc(OC3O[C@H](CO)[C@@H](O)[C@H](O)[C@H]3O)c1C2=O (stereo partly specified)	·	-6	-30	10	-14	91*	12	0
Cc1ccc(NC(=O)c2ccc(Nc3c([N+](=O)[O-])cc([N+](=O)[O-])cc3[N+](=O)[O-])cc2)cc1	46*	-11	6	6	-35	25*	7	37*
SMILES	Mtb hypoxia inh	Mtb FBA inh	Yp Topo-I inh	GDH-TPI inh	PrP UTR inh	PrPC TRFRET	PrPC confirm	LD9 tox
Cc1nnc(SCC(=O)Nc2cc(C(N)=O)cc(C(N)=O)c2)n1-c1ccccc1	2	-1	7	3	-11	45*	29*	-6
NC(=O)NN=Cc1cc(F)cc(F)c1	-1	·	·	·	·	·	·	·
CSc1nc2ccc(NC(=O)c3cccs3)cc2s1	-8	0	-11	14	-55	25*	25*	0
Cc1cc(Br)cn2c(Cc3ccsc3)c(-c3ccco3)nc12	·	2	·	·	·	30*	43*	-3
CC(=O)Nc1ccc2[nH]c(C)c(CC=C(Cl)Cl)c(=O)c2c1	10	14	6	6	-9	37*	54*	-3
O=C(O)CC/C(=C\c1ccc(Cl)c([N+](=O)[O-])c1)c1nc2ccccc2s1	1	-2	1	16	-31	-13	·	·
C#CCOCCOCCOCCNc1nc(N2CCN(C(=O)C(C(C)CC)n3cc(CCCCN)nn3)CC2)nc(N2CCN(C(=O)C(C(C)CC)n3cc(CCCN=C(N)N)nn3)CC2)n1 (stereo unspecified)	-4	·	·	·	·	·	·	·
CCOc1ccc(C(C)=O)cc1NC(=O)C=CC(=O)O	15	·	·	·	·	·	·	·
S=C1NCC(c2ccccc2)N1CC1CCCCC1 (stereo unspecified)	-2	·	·	·	·	·	·	·
N#Cc1ccc(-c2ccc(F)cc2)nc1Oc1ccc(Cl)c(Cl)c1	3	2	-7	-4	-8	-6	·	·
Cc1nn(C)c(C)c1N1C(=O)c2cccc3c(N)ccc(c23)C1=O	-24	-16	-2	19	-22	-4	·	·
O=C(CNc1ccc2c(c1)OCO2)NN=Cc1ccccc1Cl	7	·	·	·	·	·	·	·
COc1ccc(CC2C(=O)NC(C)C(=O)N(C)C3Cc4ccc(cc4)Oc4cc(ccc4O)CC(C(=O)NC(C)C(=O)NC(C)C(=O)N2C)N(C)C3=O)cc1 (stereo unspecified)	·	-1	11	8	49	83*	90*	34*
O=C(NN=Cc1ccncc1)c1cc2ccccc2cc1O	10	·	·	·	·	·	·	·
O=C(NNC(=S)NC(=O)c1ccccc1[N+](=O)[O-])c1ccccc1[N+](=O)[O-]	0	-3	-3	3	-5	-20	·	·
COc1ccc([N+](=O)[O-])c(S(=O)(=O)c2ccccc2)n1	20	1	-6	11	·	52*	-4	95*
Cc1ccc(C(C)C)c(OCc2ccc(C(=O)N/N=C/c3ccc(O)cc3O)cc2)c1	·	2	-17	13	35	38*	43*	17*
COc1cc(C=NNC(=O)c2nnn(-c3nonc3N)c2-c2cccs2)ccc1O	3	·	·	·	·	·	·	·
CNc1ncc(C(=O)c2ccc(Cl)cc2)s1	6	-2	3	47*	-53	62*	78*	-9
CCOC(=O)c1c(C)n(-c2ccccc2)c2ccc(O)cc12	23	-2	20	-3	-4	27*	-2	-8

Screening data (PubChem)
